Measurements published in PubChem BioAssay (NCATS).
“And” between values parts separate entries of the source, which are not always exact repeats. Equal values may be shown once. Results filed as inconclusive are left out. Where a call stands in place of a potency, no number is given. The source made the active and inactive calls. The call rests on the fitted dose curve; in most records, active means well fitted curve in the direction sought with a large enough effect; inconclusive means small, poorly fitted or top-dose-only effect, or another doubt; inactive means no such curve, though single readings can be large; an effect the other way counts as inactive or inconclusive.

Assays:
[1] = qHTS of pediatric cancer cell lines to identify multiple opportunities for drug repurposing: Primary screen for Saos-2 cells (AID 1347097); further: nearly all actives have a fitted effect of over 40% in size; further: potency means the concentration at half of the fitted maximal effect
Outline: (§1)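 Following a 5-hour attachment period, cells at 500-1,000/well received compounds and were cultured for 48 hours. CellTiter-Glo was added and luminescence read to estimate viable, metabolically active cells.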

[2] = qHTS of pediatric cancer cell lines to identify multiple opportunities for drug repurposing: Primary screen for SK-N-SH cells (AID 1347098); further: nearly all actives have a fitted effect of over 65% in size; further: potency means the concentration at half of the fitted maximal effect
Outline: (§2)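 Cells (500-1,000/well) rested 5 h, then received compounds for 48 h; metabolically active cells were measured by CellTiter-Glo luminescence. Final concentrations spanned up to 46 µM (MIPE, 11-point) or 0.59 nM-46 µM (NPC, 8-point) in primary screens, 11-point in follow-ups.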

[3] = qHTS of pediatric cancer cell lines to identify multiple opportunities for drug repurposing: Primary screen for NB1643 cells (AID 1347099); further: nearly all actives have a fitted effect of over 50% in size; further: potency means the concentration at half of the fitted maximal effect
Outline: as §1

[4] = qHTS of pediatric cancer cell lines to identify multiple opportunities for drug repurposing: Primary screen for LAN-5 cells (AID 1347100); further: potency means the concentration at half of the fitted maximal effect
Outline: (§3)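 Cells (500-1,000/well) in growth media were settled 5 h at 37 degrees C, then given compounds for 48 h. Viability was read as CellTiter-Glo luminescence. Primary runs used MIPE at 11 points (0.78 nM-46 µM) and NPC at 8 points (0.59 nM-46 µM); follow-ups used 11 points.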

[5] = qHTS of pediatric cancer cell lines to identify multiple opportunities for drug repurposing: Primary screen for BT-12 cells (AID 1347101); further: nearly all actives have a fitted effect of over 25% in size; further: potency means the concentration at half of the fitted maximal effect
Outline: as §2

[6] = qHTS of pediatric cancer cell lines to identify multiple opportunities for drug repurposing: Primary screen for Rh18 cells (AID 1347102); further: nearly all actives have a fitted effect of over 65% in size; further: potency means the concentration at half of the fitted maximal effect
Outline: as §3

[7] = qHTS of pediatric cancer cell lines to identify multiple opportunities for drug repurposing: Primary screen for RD cells (AID 1347104); further: nearly all actives have a fitted effect of over 55% in size; further: potency means the concentration at half of the fitted maximal effect
Outline: as §1

[8] = qHTS of pediatric cancer cell lines to identify multiple opportunities for drug repurposing: Primary screen for MG 63 (6-TG R) cells (AID 1347105); further: nearly all actives have a fitted effect of over 50% in size; further: potency means the concentration at half of the fitted maximal effect
Outline: as §1

[9] = qHTS of pediatric cancer cell lines to identify multiple opportunities for drug repurposing: Primary screen for control Hh wild type fibroblast cells (AID 1347106);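 further: series mostly up to about 46 µM; a drop in luminescence marks cytotoxicity and a rise apparent proliferation; nearly all actives have a fitted effect of over 55% in size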
Outline: as §3

[10] = qHTS of pediatric cancer cell lines to identify multiple opportunities for drug repurposing: Primary screen for OHS-50 cells (AID 1347103); further: nearly all actives have a fitted effect of over 40% in size; further: potency means the concentration at half of the fitted maximal effect
Outline: as §2

Row | Compound | Potency [1] | Potency [2] | Potency [3] | Potency [4] | Potency [5] | Potency [6] | Potency [7] | Potency [8] | Potency [9] | Potency [10]
1 | COc1ccccc1OCC(O)CN1CCN(CC(=O)Nc2c(C)cccc2C)CC1 (stereo unspecified) | inactive | inactive | inactive | inactive | inactive | inactive | inactive | inactive | inactive | –
2 | NCCc1cnc[nH]1 | inactive | inactive | inactive | inactive | inactive | inactive | inactive | inactive | inactive | inactive
3 | CC(=O)OCC(CCn1cnc2cnc(N)nc21)COC(C)=O | inactive | inactive | inactive | inactive | inactive | inactive | inactive | inactive | – | –
4 | Cc1cnc(C(=O)NCCc2ccc(S(=O)(=O)NC(=O)NC3CCCCC3)cc2)cn1 | inactive | inactive | inactive | inactive | inactive | inactive | inactive | inactive | – | inactive
5 | COc1ccc(CCN(C)CCCC(C#N)(c2ccc(OC)c(OC)c2)C(C)C)cc1OC (stereo unspecified) | inactive | inactive | inactive | inactive | inactive | inactive | inactive | inactive | – | –
6 | Cn1c(=O)c2[nH]cnc2n(C)c1=O | inactive | inactive | inactive | inactive | inactive | inactive | inactive | inactive | – | inactive
7 | COc1nc(C)nc(Cl)c1NC1=NCCN1 | inactive | inactive | inactive | inactive | inactive | inactive | inactive | inactive | – | –
8 | CN(C)C(=N)N=C(N)N | inactive | inactive | inactive | inactive | inactive | inactive | inactive | inactive | – | –
9 | O=C(C1CCCCC1)N1CC(=O)N2CCc3ccccc3C2C1 (stereo unspecified) | inactive | inactive | inactive | inactive | inactive | inactive | inactive | inactive | inactive | –
10 | CN(C)C(=O)C(CCN1CCC(O)(c2ccc(Cl)cc2)CC1)(c1ccccc1)c1ccccc1 | inactive | 24.1 µM (active) and 15.4 µM (active) | 26.6 µM (active) | 18.7 µM (active) | 19.3 µM (active) and 21.9 µM (active) | 20.9 µM (active) | 26.4 µM (active) and 26.6 µM (active) | – | inactive | 21.7 µM (active) and 19.5 µM (active)
11 | Nc1c2c(nc3ccccc13)CCCC2 | inactive | inactive | inactive | inactive | inactive | inactive | inactive | inactive | inactive | inactive
12 | Clc1ccc2nsnc2c1NC1=NCCN1 | inactive | inactive | inactive | inactive | inactive | inactive | inactive | inactive | – | inactive
13 | CC(C)(C)C(=O)Oc1ccc(S(=O)(=O)Nc2ccccc2C(=O)NCC(=O)O)cc1 | inactive | inactive | inactive | inactive | inactive | inactive | inactive | inactive | inactive | inactive
14 | NS(=O)(=O)c1cc2c(cc1Cl)NCNS2(=O)=O | inactive | inactive | inactive | inactive | inactive | inactive | inactive | inactive | – | –
15 | CCc1cccc2c3c([nH]c12)C(CC)(CC(=O)O)OCC3 (stereo unspecified) | inactive | inactive | inactive | inactive | inactive | inactive | inactive | inactive | inactive | inactive
16 | CCOC(=O)Nc1ccc(NCc2ccc(F)cc2)nc1N | inactive | inactive | inactive | inactive | inactive | inactive | inactive | inactive | inactive | inactive
17 | COc1ccc2[nH]cc(CCNC(C)=O)c2c1 | inactive | inactive | inactive | inactive | inactive | inactive | inactive | inactive | – | –
18 | CC[C@@]1(O)C(=O)OCc2c1cc1n(c2=O)Cc2cc3c(CN(C)C)c(O)ccc3nc2-1 | 29.9 nM (active) and 235 nM (active) | 344 nM (active) and 1.71 µM (active) | 26.6 nM (active) and 296 nM (active) | 47.3 nM (active) and 41.8 nM (active) | 309 nM (active) and 1.37 µM (active) | 473 nM (active) and 1.48 µM (active) | 2.66 µM (active) and 4.69 µM (active) | 66.8 nM (active) and 296 nM (active) | – | 27.6 nM (active) and 109 nM (active)
19 | CC(C)NCC(O)COc1ccc(CCOCC2CC2)cc1 (stereo unspecified) | inactive | inactive | inactive | inactive | inactive | inactive | inactive | inactive | – | inactive
20 | Clc1ccc2c(c1)C(N1CCNCC1)=Nc1ccccc1O2 | inactive | inactive | inactive | inactive | inactive | inactive | inactive | inactive | inactive | inactive

Row | Compound | Potency [1] | Potency [2] | Potency [3] | Potency [4] | Potency [5] | Potency [6] | Potency [7] | Potency [8] | Potency [9] | Potency [10]
21 | CC(C)Cc1ccc(C(C)C(=O)O)cc1 (stereo unspecified) | inactive | inactive | inactive | inactive | inactive | inactive | inactive | inactive | – | –
22 | Cn1c(=O)c2c(ncn2C)n(C)c1=O | inactive | inactive | inactive | inactive | inactive | inactive | inactive | inactive | – | –
23 | CCC1(C)CC(=O)NC1=O (stereo unspecified) | inactive | inactive | inactive | inactive | inactive | inactive | inactive | inactive | – | inactive
24 | Nc1nnc(-c2cccc(Cl)c2Cl)c(N)n1 | inactive | inactive | inactive | inactive | inactive | inactive | inactive | inactive | inactive | inactive
25 | C[C@H]1c2cccc(O)c2C(O)=C2C(=O)[C@]3(O)C(O)=C(C(N)=O)C(=O)[C@@H](N(C)C)[C@@H]3[C@@H](O)[C@@H]21 | inactive | inactive | inactive | inactive | 24.3 µM (active) | inactive | inactive | inactive | – | –
26 | CN(CCOc1ccc(NS(C)(=O)=O)cc1)CCc1ccc(NS(C)(=O)=O)cc1 | inactive | inactive | inactive | inactive | inactive | inactive | inactive | inactive | – | –
27 | O=C(c1ccc(F)cc1)C1CCN(CCn2c(=O)[nH]c3ccccc3c2=O)CC1 | inactive | inactive | inactive | inactive | inactive | inactive | inactive | inactive | inactive | inactive
28 | CC[N+](CC)(CC)CCOc1cccc(OCC[N+](CC)(CC)CC)c1OCC[N+](CC)(CC)CC | inactive | inactive | inactive | inactive | inactive | inactive | inactive | inactive | inactive | inactive
29 | CN(C)c1nc(N(C)C)nc(N(C)C)n1 | inactive | inactive | inactive | inactive | inactive | inactive | inactive | inactive | inactive | inactive
30 | CCN1CCCC1CNC(=O)c1cc(S(=O)(=O)CC)c(N)cc1OC (stereo unspecified) | inactive | inactive | inactive | inactive | inactive | inactive | inactive | inactive | – | inactive
31 | O=C1c2c(O)ccc(O)c2C(=O)c2c(NCCNCCO)ccc(NCCNCCO)c21 | 1.66 µM (active) and 1.68 µM (active) | 383 nM (active) and 486 nM (active) | 469 nM (active) and 668 nM (active) | 0.0833 µM (active) | 1.72 µM (active) and 490 nM (active) | 2.09 µM (active) and 2.37 µM (active) | 4.69 µM (active) and 6.68 µM (active) | 372 nM (active) | – | 344 nM (active) and 49 nM (active)
32 | NCCS(=O)(=O)O | inactive | inactive | inactive | inactive | inactive | inactive | inactive | inactive | inactive | inactive
33 | O=C1N(c2ccccc2)c2ccccc2C1(Cc1ccncc1)Cc1ccncc1 | inactive | inactive | inactive | inactive | inactive | inactive | inactive | inactive | inactive | inactive
34 | CCOC(=O)c1ncn2c1CN(C)C(=O)c1cc(F)ccc1-2 | inactive | inactive | inactive | inactive | inactive | inactive | inactive | inactive | – | –
35 | CCCNCC(O)COc1ccccc1C(=O)CCc1ccccc1 (stereo unspecified) | inactive | 21.7 µM (active) | inactive | – | – | – | 33.2 µM (active) | inactive | inactive | –
36 | COc1cc2nc(N(C)CCCNC(=O)C3CCCO3)nc(N)c2cc1OC (stereo unspecified) | inactive | inactive | inactive | inactive | inactive | inactive | inactive | inactive | inactive | –
37 | CN1CCN2c3ccccc3Cc3ccccc3C2C1 (stereo unspecified) | inactive | inactive | inactive | – | inactive | inactive | inactive | inactive | – | –
38 | NC(CO)C(=O)NNCc1ccc(O)c(O)c1O (stereo unspecified) | inactive | inactive | inactive | – | inactive | inactive | – | inactive | inactive | inactive
39 | COc1ccc(C2CNC(=O)C2)cc1OC1CCCC1 (stereo unspecified) | inactive | inactive | inactive | inactive | inactive | inactive | inactive | inactive | inactive | –
